# Measured values published in the supplement of paper PMC12632987.
# T1: USP38, Q8NB14
# T1 chain: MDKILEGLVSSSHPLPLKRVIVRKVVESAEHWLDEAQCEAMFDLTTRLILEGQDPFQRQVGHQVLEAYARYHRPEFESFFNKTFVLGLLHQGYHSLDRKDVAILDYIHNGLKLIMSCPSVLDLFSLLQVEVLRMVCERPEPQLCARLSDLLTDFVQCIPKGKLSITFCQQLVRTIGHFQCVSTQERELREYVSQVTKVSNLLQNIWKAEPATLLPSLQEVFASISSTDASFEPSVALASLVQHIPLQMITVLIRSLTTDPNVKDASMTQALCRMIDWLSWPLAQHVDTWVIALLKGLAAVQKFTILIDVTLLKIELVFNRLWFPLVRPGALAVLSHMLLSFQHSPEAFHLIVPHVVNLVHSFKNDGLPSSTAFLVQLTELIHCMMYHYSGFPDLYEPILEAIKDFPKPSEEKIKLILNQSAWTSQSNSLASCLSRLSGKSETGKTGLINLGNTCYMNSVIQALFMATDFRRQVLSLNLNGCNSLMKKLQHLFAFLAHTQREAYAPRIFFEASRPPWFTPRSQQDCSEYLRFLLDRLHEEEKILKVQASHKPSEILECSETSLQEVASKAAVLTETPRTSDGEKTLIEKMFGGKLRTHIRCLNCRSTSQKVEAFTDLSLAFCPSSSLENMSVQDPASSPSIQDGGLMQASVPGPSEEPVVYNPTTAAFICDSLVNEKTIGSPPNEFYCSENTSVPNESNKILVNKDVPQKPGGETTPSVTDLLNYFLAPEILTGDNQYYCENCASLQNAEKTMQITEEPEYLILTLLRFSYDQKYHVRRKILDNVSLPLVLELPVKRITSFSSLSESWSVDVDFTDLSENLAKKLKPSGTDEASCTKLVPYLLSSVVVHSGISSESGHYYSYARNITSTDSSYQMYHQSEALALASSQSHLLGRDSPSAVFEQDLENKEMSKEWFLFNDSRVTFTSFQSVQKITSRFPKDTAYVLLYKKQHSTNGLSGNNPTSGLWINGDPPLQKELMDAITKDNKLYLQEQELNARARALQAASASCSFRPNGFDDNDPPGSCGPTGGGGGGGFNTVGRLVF
# B1: usp_38_diff_out_5_164_600 (protein)
# chain: SVEESLAEIDKITAELKEELKALLAEAKENPEKLKEYKKKMTEKMNEAIDKMNEITTKTLEAYPEQADTILAHYDRRMTEMLTAYNEAMKELEALEKELA
# B2: usp_38_diff_out_5_164_603 (protein)
# chain: AVEAALAEMDAIAAELKKELEKLLEEAKKNPEKLEEYKKKLTEATNAALDRLNATTTAALEAAPERADEILAHYDRVVTEMLTKYQEAKEELEKLKKEAA
# B3: usp_38_diff_out_5_164_596 (protein)
# chain: SVEEALKELTELTDKTIAEIDKLVAEAKKNPEKLDEYEKQLTETTNEAIDKMNEITTKALEANPEKADEILSHYDEQMTRLLTRYAEAKAEIEALKKALE
# B4: usp_38_diff_out_5_164_584 (protein)
# chain: EVEEAFKEMDALTEETIKKLNELLKEAKENPEKAEEYLKEATSLVNSALDKLNEITTETLEKHPEKAEEILKHYDERVTKLLTEYQKVKEEIQKIIEEAK
# B5: usp_38_diff_out_5_164_602 (protein)
# chain: SLEEYLKEMDELTKELIEELKKLVEEAKKNPEKLEEYKKKINEKTNEAIDKMNEITTKALEEFPEKAEEILKHYSEQIDKMLEAKNAAMKELDALKKAQA
# B6: usp_38_diff_out_5_164_585 (protein)
# chain: GVEEAKKKMTELTEETIKKLEELLKKAKENPEKAEEYLKEANKLVQEALDELNRITTETLEAHPEQAEEILAHYSEQVTKLLTKYQEVMKEIKEIIKKAK
# B7: usp_38_diff_out_5_164_593 (protein)
# chain: GVEEYLEELEKITEEAIKKLKELLEEAKKDPSKLEEYKKKATELVNEAIDKMNEITTEALEKHPEKADEILEHYDRQVTRLLTEYQKVMDEIEKIKKELE
# B8: usp_38_diff_out_5_164_592 (protein)
# chain: GVEKYLEELQKITDEAIKELKELLEEAKENPEKLEEYKKKATEKTNEAIDKMNEITTKALEEHPEQADTILAHYDEQVTKLLTEYNEVLKEIEELKKKKE
# B9: usp_38_diff_out_5_164_586 (protein)
# chain: TVEAAKKQMDEITEKLIKELKKLKEEAEKDPSKLDEIEKEANEKTNKAIDEMTAITTETLEANPEKADEILAHYSEQIDKMLKEYQELMDYIKKLKEEKE
# B10: usp_38_diff_out_5_164_604 (protein)
# chain: AVEEALAKMKAITEELKKKFDELLAEAKKNPEKLDEYKKEVTEALNKAIDEMNEVTTAALEAAPEQADTILAAYDENVTEMLTHYQAVMDELKALEKEAA
# B11: usp_38_diff_out_5_164_599 (protein)
# chain: SLEEYLRRMEEIREKLIKELKELLEEAKKNPEKLEEIKKEVEKKTEEALNEMNEITTAALEAYPERAEEILRHYSEQVEKMLTEYQEVMEELEKLEKEKK
# B12: usp_38_diff_out_5_164_589 (protein)
# chain: GVEKYLEEIDKLTEEAIAKIKELLAEAKKNPEKLDEVEKEIKELTDKTLDEINKITTEALEKFPEKAEEILSHYDEQVTKLLTAYQAALDELAKLKKEKA
# B13: usp_38_diff_out_5_164_594 (protein)
# chain: GVDAALAEIDKITEEAIKKMEELLEKAKKNPEQLDEYKKKLTEITNEALDKINATTTAALEAHPEQADTILAHYDKQVTKMLTKYQEALDEIEKLKKEKE
# B14: usp_38_diff_out_5_164_587 (protein)
# chain: MVEEYLKEMEKITEEAIKKLEELLAEAKKNPEKLDEYKKEIEKLVEKALNEINELVTKALEENPEKAEEILKKYDELVTKLLTAYQKAMKELEALKKEKA
# B15: usp_38_diff_out_5_164_605 (protein)
# chain: GVEEALERLERIREELKKELDELLEEAKKNPEKLEEYKKKVTEKVNEAIDEMNEVTTAALEAHPERADEILAHYDEVVTEMLEHYNKVMEELEKLKKEYE
# B16: usp_38_diff_out_5_164_588 (protein)
# chain: GLEEYLEEIDKITEETIEKLKKLLEEAKKNPEKLEEYEKEIEKLTEEALDKINEVVTEALEKHPEKAEEILAHYDEQVTRLLTAYQEAKKELEKLKKEKE
# Target: T1, USP38, Q8NB14
# Experiment: median log2 fold change of GCK-ALFA target abundance (FLAG IP / Myc IP barcode read proportion) (log2 ratio); each designed protein is fused to an ALFA-tag nanobody in HEK293 cells to bring the named protein to FLAG-tagged glucokinase (GCK); Myc marks an untargeted standard; higher = target protein stabilised (more abundant)
# Settings: target protein: 3xFLAG-MCP-GCK-ALFA reporter; HEK293 landing pad (RPLP)
# Outline: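 Binders fused to an ALFA nanobody were recombined as a library into HEK293 landing-pad cells, which were induced with 2 μg mL^−1 doxycycline and then transfected to express a FLAG-tagged target and a Myc-tagged standard. After 48 h, circular RNA barcodes recovered by anti-FLAG and anti-Myc immunoprecipitation of lysates were reverse transcribed, amplified and sequenced. Each binder's target abundance is the median log2 ratio of FLAG to Myc barcode read proportions, from barcodes present at ≥10^−7 in both replicates, binders carrying ≥3 barcodes per replicate, a 10^−6 pseudocount and pooled replicates.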
row,Binder,median log2 fold change
1,B1,-0.0274
2,B2,-0.21
3,B3,-0.12
4,B4,-0.0565
5,B5,0.277
6,B6,0.00563
7,B7,-0.211
8,B8,0.0989
9,B9,-0.179
10,B10,-0.333
11,B11,-0.404
12,B12,-0.351
13,B13,-0.474
14,B14,-0.281
15,B15,-0.0369
16,B16,0.25
